Assay results published in PubChem BioAssay (NCI).
This is part of a sample that, as a whole, favours compounds with a hit. Of some 83,000 tested, about 20% had one in any assay.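 Growth was measured after 48 h exposure to one concentration of compound in 96-well plates. Values under 10 count as active.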 Activity calls are given as the source filed them.

Tests used:
Test in all cases: NCI-60 one-dose screen, 48 h (100 = growth as untreated, 0 = no growth, -100 = all killed)
Conditions in all cases: 10 µM unless noted
SK-MEL-2 melanoma = tested on: SK-MEL-2 melanoma
EKVX NSCLC = tested on: EKVX NSCLC
SN12C renal = tested on: SN12C renal
UO-31 renal = tested on: UO-31 renal
TK-10 renal = tested on: TK-10 renal
ACHN renal = tested on: ACHN renal
CCRF-CEM leukemia = tested on: CCRF-CEM leukemia
MOLT-4 leukemia = tested on: MOLT-4 leukemia
SR leukemia = tested on: SR leukemia
RPMI-8226 leukemia = tested on: RPMI-8226 leukemia
OVCAR-8 ovarian = tested on: OVCAR-8 ovarian
OVCAR-5 ovarian = tested on: OVCAR-5 ovarian
OVCAR-4 ovarian = tested on: OVCAR-4 ovarian
SK-OV-3 ovarian = tested on: SK-OV-3 ovarian
IGROV1 ovarian = tested on: IGROV1 ovarian
OVCAR-3 ovarian = tested on: OVCAR-3 ovarian
HS 578T breast = tested on: HS 578T breast
NCI/ADR-RES ovarian = tested on: NCI/ADR-RES ovarian
A498 renal = tested on: A498 renal
CAKI-1 renal = tested on: CAKI-1 renal

Measured: growth

Fc1ccc(-n2cc(COc3ncnc4sc5c(c34)CCCC5)nn2)cc1Cl
inactive: SK-MEL-2 melanoma 103% | EKVX NSCLC 94.1% | SN12C renal 98.7% | UO-31 renal 82.3% | TK-10 renal 113% | ACHN renal 102% | CCRF-CEM leukemia 89% | MOLT-4 leukemia 98.8% | SR leukemia 93.5% | RPMI-8226 leukemia 96% | OVCAR-8 ovarian 96.7% | OVCAR-5 ovarian 96.6% | OVCAR-4 ovarian 99.7% | SK-OV-3 ovarian 103% | IGROV1 ovarian 91.9% | OVCAR-3 ovarian 112% | HS 578T breast 104% | NCI/ADR-RES ovarian 95.1%

COc1cc(COC(=O)CCCCC[P+](c2ccccc2)(c2ccccc2)c2ccccc2)c(OC)c2c1OCO2
inactive: SK-MEL-2 melanoma 68.4% | EKVX NSCLC 73% | SN12C renal 51% | UO-31 renal 91.4% | TK-10 renal 75.6% | ACHN renal 98.5% | A498 renal 52.5% | MOLT-4 leukemia 93.3% | OVCAR-8 ovarian 64.4% | OVCAR-5 ovarian 76.9% | OVCAR-4 ovarian 41.2% | SK-OV-3 ovarian 76.6% | IGROV1 ovarian 28.6% | OVCAR-3 ovarian 48.7% | HS 578T breast 70.8% | NCI/ADR-RES ovarian 104%
active: SR leukemia 0.217% | RPMI-8226 leukemia -23.1%

Cc1cc(C)n(Nc2nc3ccccc3[nH]c2=O)c(=O)c1C#N
inactive: SK-MEL-2 melanoma 108% | EKVX NSCLC 88.2% | SN12C renal 89.8% | UO-31 renal 78.8% | TK-10 renal 111% | ACHN renal 94.1% | CCRF-CEM leukemia 109% | MOLT-4 leukemia 96.7% | SR leukemia 82.5% | OVCAR-8 ovarian 97.7% | OVCAR-5 ovarian 99.7% | OVCAR-4 ovarian 93.4% | SK-OV-3 ovarian 96.9% | IGROV1 ovarian 94.8% | OVCAR-3 ovarian 101% | HS 578T breast 92.7% | NCI/ADR-RES ovarian 101%

O=C1NC(=S)NC(=O)C1=Cc1cn(Cc2ccccn2)c2ccccc12
inactive: SK-MEL-2 melanoma 89.7% | EKVX NSCLC 84.7% | SN12C renal 66.6% | UO-31 renal 59.2% | TK-10 renal 72.7% | ACHN renal 82.2% | CCRF-CEM leukemia 31.3% | MOLT-4 leukemia 66% | SR leukemia 13.1% | RPMI-8226 leukemia 91.2% | OVCAR-8 ovarian 51.7% | OVCAR-4 ovarian 80.8% | SK-OV-3 ovarian 85.5% | IGROV1 ovarian 11.3% | OVCAR-3 ovarian 33.5% | HS 578T breast 81.9% | NCI/ADR-RES ovarian 85.1%
active: A498 renal -86.4% | OVCAR-5 ovarian -4.45%

Cc1cc(C(=O)Nc2ncnc3nc[nH]c23)no1
inactive: SK-MEL-2 melanoma 131% | EKVX NSCLC 103% | SN12C renal 93.8% | UO-31 renal 80.5% | TK-10 renal 118% | ACHN renal 99.8% | A498 renal 110% | CCRF-CEM leukemia 86.4% | MOLT-4 leukemia 91.7% | SR leukemia 89.6% | RPMI-8226 leukemia 95% | OVCAR-8 ovarian 102% | OVCAR-5 ovarian 116% | OVCAR-4 ovarian 114% | SK-OV-3 ovarian 97.2% | IGROV1 ovarian 89.6% | OVCAR-3 ovarian 108% | HS 578T breast 95.5% | NCI/ADR-RES ovarian 106%

Fc1ccccc1CSc1ncnc2nc[nH]c12
inactive: SK-MEL-2 melanoma 86.6% | EKVX NSCLC 113% | SN12C renal 101% | UO-31 renal 94.9% | TK-10 renal 142% | ACHN renal 107% | A498 renal 112% | CCRF-CEM leukemia 117% | MOLT-4 leukemia 92.3% | SR leukemia 105% | RPMI-8226 leukemia 95.1% | OVCAR-8 ovarian 80.5% | OVCAR-5 ovarian 110% | OVCAR-4 ovarian 113% | OVCAR-3 ovarian 118% | HS 578T breast 111% | NCI/ADR-RES ovarian 114%

O=C(Nc1sc2c(c1C(=O)O)CCCC2)c1cccc(C(F)(F)F)c1
inactive: SK-MEL-2 melanoma 98.6% | EKVX NSCLC 93.7% | SN12C renal 95.6% | UO-31 renal 85.8% | TK-10 renal 105% | ACHN renal 87.9% | A498 renal 95.2% | CCRF-CEM leukemia 85.3% | MOLT-4 leukemia 96.9% | SR leukemia 115% | RPMI-8226 leukemia 80.9% | OVCAR-8 ovarian 94.6% | OVCAR-5 ovarian 98.5% | OVCAR-4 ovarian 86.2% | SK-OV-3 ovarian 83.8% | IGROV1 ovarian 96.3% | OVCAR-3 ovarian 94.3% | HS 578T breast 98.2% | NCI/ADR-RES ovarian 93.3%

CC1NC(=S)NC(=O)/C1=C/c1cc(=O)oc2c1ccc1ccccc12 (centres undefined)
inactive: SK-MEL-2 melanoma 91% | EKVX NSCLC 88.7% | SN12C renal 95.6% | UO-31 renal 73.6% | TK-10 renal 123% | ACHN renal 95.6% | A498 renal 101% | CCRF-CEM leukemia 81% | MOLT-4 leukemia 88.6% | SR leukemia 94% | RPMI-8226 leukemia 102% | OVCAR-8 ovarian 87.5% | OVCAR-5 ovarian 105% | OVCAR-4 ovarian 95.7% | SK-OV-3 ovarian 94.4% | IGROV1 ovarian 91.9% | OVCAR-3 ovarian 100% | HS 578T breast 94.4% | NCI/ADR-RES ovarian 92.7%

CC(=O)CCSc1ccc(OC(C)=O)cc1
inactive: SK-MEL-2 melanoma 99.5% | EKVX NSCLC 105% | SN12C renal 101% | UO-31 renal 87.3% | TK-10 renal 96.3% | ACHN renal 103% | A498 renal 95.8% | CCRF-CEM leukemia 75.3% | MOLT-4 leukemia 94.1% | SR leukemia 90.1% | RPMI-8226 leukemia 92.8% | OVCAR-8 ovarian 96.6% | OVCAR-5 ovarian 111% | OVCAR-4 ovarian 107% | SK-OV-3 ovarian 101% | IGROV1 ovarian 114% | OVCAR-3 ovarian 104% | HS 578T breast 106% | NCI/ADR-RES ovarian 106%

Fc1cc(C2=NNC(c3ccc[nH]3)C2)ccc1-n1ccc(C(F)(F)F)n1 (centres undefined)
active: RPMI-8226 leukemia 0.914%
inactive: SK-MEL-2 melanoma 102% | EKVX NSCLC 84.7% | SN12C renal 85.6% | UO-31 renal 52.1% | TK-10 renal 117% | CAKI-1 renal 66.5% | CCRF-CEM leukemia 68.3% | MOLT-4 leukemia 77.5% | SR leukemia 77.9% | OVCAR-8 ovarian 89% | OVCAR-5 ovarian 96.7% | OVCAR-4 ovarian 93.6% | SK-OV-3 ovarian 112% | IGROV1 ovarian 90% | OVCAR-3 ovarian 85.6% | HS 578T breast 103% | NCI/ADR-RES ovarian 90.6%

CCCCCN1C=C/C(=C\C(=O)N(C)c2cccc3ccccc23)c2ccccc21
inactive: SK-MEL-2 melanoma 109% | EKVX NSCLC 89.1% | SN12C renal 100% | UO-31 renal 82.5% | TK-10 renal 105% | CAKI-1 renal 89.8% | CCRF-CEM leukemia 89.5% | MOLT-4 leukemia 99% | SR leukemia 81.5% | RPMI-8226 leukemia 78.5% | OVCAR-8 ovarian 98.4% | OVCAR-5 ovarian 109% | OVCAR-4 ovarian 86.5% | SK-OV-3 ovarian 99.6% | IGROV1 ovarian 93.7% | OVCAR-3 ovarian 96.9% | HS 578T breast 99.9% | NCI/ADR-RES ovarian 106%

CNC(=O)NCC1OC(n2cnc3c(NC(=O)Nc4ccccc4)ncnc32)C(O[Si](C)(C)C(C)(C)C)C1O[Si](C)(C)C(C)(C)C (centres undefined)
inactive: SK-MEL-2 melanoma 56.7% | EKVX NSCLC 23.4% | UO-31 renal 48.3% | TK-10 renal 34.2% | CAKI-1 renal 59.5% | CCRF-CEM leukemia 42.6% | MOLT-4 leukemia 24.1% | RPMI-8226 leukemia 20.2% | OVCAR-8 ovarian 32.9% | OVCAR-5 ovarian 69.2% | OVCAR-4 ovarian 29.6% | SK-OV-3 ovarian 77.5% | IGROV1 ovarian 52.5% | HS 578T breast 61% | NCI/ADR-RES ovarian 31%
active: SN12C renal -79.3% | SR leukemia -22.1% | OVCAR-3 ovarian -28.7%

C#Cc1cccc(NC(=O)Nc2cccc(N=C=S)c2)c1
inactive: SK-MEL-2 melanoma 109% [8.25 µM] | EKVX NSCLC 99.7% [8.25 µM] | SN12C renal 97.6% [8.25 µM] | UO-31 renal 87.7% [8.25 µM] | TK-10 renal 119% [8.25 µM] | CAKI-1 renal 94.7% [8.25 µM] | A498 renal 85% [8.25 µM] | CCRF-CEM leukemia 96.1% [8.25 µM] | MOLT-4 leukemia 97.8% [8.25 µM] | SR leukemia 88.9% [8.25 µM] | RPMI-8226 leukemia 99.3% [8.25 µM] | OVCAR-8 ovarian 98.6% [8.25 µM] | OVCAR-5 ovarian 102% [8.25 µM] | OVCAR-4 ovarian 99.6% [8.25 µM] | SK-OV-3 ovarian 120% [8.25 µM] | IGROV1 ovarian 98.4% [8.25 µM] | OVCAR-3 ovarian 115% [8.25 µM] | HS 578T breast 95.6% [8.25 µM] | NCI/ADR-RES ovarian 106% [8.25 µM]

COc1ccccc1Nc1cc(O)c2c(=O)cc(-c3ccccc3)oc2c1
active: CCRF-CEM leukemia 7.29% | SR leukemia 5.75% | OVCAR-3 ovarian 5.9%
inactive: SK-MEL-2 melanoma 13.7% | EKVX NSCLC 57.4% | SN12C renal 36.6% | UO-31 renal 46.6% | TK-10 renal 66.3% | CAKI-1 renal 41.3% | A498 renal 11.6% | MOLT-4 leukemia 25.9% | RPMI-8226 leukemia 16.4% | OVCAR-8 ovarian 32.4% | OVCAR-4 ovarian 65.6% | SK-OV-3 ovarian 50.7% | IGROV1 ovarian 51.4% | HS 578T breast 45.6% | NCI/ADR-RES ovarian 11.5%

COc1cc(OC)c(/C=C/C(=O)c2ccc(Nc3ncnc4ccccc34)cc2)c(OC)c1
inactive: SN12C renal 25.3% | ACHN renal 22.8% | CAKI-1 renal 17.8% | MOLT-4 leukemia 12.7% | RPMI-8226 leukemia 12.2% | IGROV1 ovarian 19.3%
active: SK-MEL-2 melanoma 7.01% | UO-31 renal -15.8% | TK-10 renal -17.9% | A498 renal -26.4% | CCRF-CEM leukemia 1.37% | SR leukemia 1.91% | OVCAR-8 ovarian -44% | OVCAR-5 ovarian 8.12% | OVCAR-4 ovarian 6.46% | SK-OV-3 ovarian -42.4% | OVCAR-3 ovarian -67.8% | HS 578T breast -13.2%

O=C(N/N=C/c1cccnc1)c1ccccc1Nc1cccc(C(F)(F)F)c1
inactive: SK-MEL-2 melanoma 101% | EKVX NSCLC 89.2% | SN12C renal 159% | UO-31 renal 76.4% | TK-10 renal 97.2% | CAKI-1 renal 79.6% | A498 renal 75.6% | MOLT-4 leukemia 62.7% | RPMI-8226 leukemia 71.1% | OVCAR-8 ovarian 83.1% | OVCAR-5 ovarian 96.4% | OVCAR-4 ovarian 70.3% | SK-OV-3 ovarian 80.3% | IGROV1 ovarian 91.4% | OVCAR-3 ovarian 75.4% | HS 578T breast 100% | NCI/ADR-RES ovarian 79%
active: CCRF-CEM leukemia -52.4% | SR leukemia -15.3%

CCCCCCNC(=O)Oc1ccc(/C(=C(/CC)Cc2ccccc2)c2ccc(OCCN(CC)CC)cc2)cc1
inactive: SK-MEL-2 melanoma 99.8% | EKVX NSCLC 81% | SN12C renal 73.5% | UO-31 renal 58% | TK-10 renal 93.1% | CAKI-1 renal 91% | CCRF-CEM leukemia 45.4% | MOLT-4 leukemia 35.2% | RPMI-8226 leukemia 26.8% | OVCAR-8 ovarian 61.4% | OVCAR-4 ovarian 66.4% | SK-OV-3 ovarian 89% | IGROV1 ovarian 76.6% | HS 578T breast 69.7% | NCI/ADR-RES ovarian 70.6%
active: SR leukemia -27.3%
